Source: PubChem BioAssay
Hits are enriched below; roughly 5.7% of the tested compounds scored in any of these assays.
hgDAF-12 ag: H. glycines DAF-12 receptor agonists, primary screen, cell-based, luminescence, HEK293, GAL4 fusion, UAS-luciferase; Nuclear hormone receptor DAF-12 (Heterodera glycines), GAL4 fusion; HEK293 GAL4-hgDAF12 UAS-luciferase reporter, agonist luminescence; normalized to butyrate control; activation, % at 6.8 µM; hit rate 1.8% among 370,000; AID 687014, 2013;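 active means activation above a cutoff set at the mean of all screened compounds plus 3 SD, cut at about 10% in these data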
DAX1 inh-1: DAX1 (NR0B1) inhibitors, primary screen, cell-based, HEK293, Gal4-DAX1, luciferase luminescence. HEK293 Gal4-DAX1 luciferase reporter. inhibition, % at 6.75 µM. hit rate 0.99% among 340,000. AID 504766, 2011;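 active means inhibition above the mean over all tested compounds plus 3 SD, cut at about 4.2% in these data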;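 further: inhibition shows as a rise in luminescence from relieved DAX1 repression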
Target sequence (P51843 207-470 limits assumed): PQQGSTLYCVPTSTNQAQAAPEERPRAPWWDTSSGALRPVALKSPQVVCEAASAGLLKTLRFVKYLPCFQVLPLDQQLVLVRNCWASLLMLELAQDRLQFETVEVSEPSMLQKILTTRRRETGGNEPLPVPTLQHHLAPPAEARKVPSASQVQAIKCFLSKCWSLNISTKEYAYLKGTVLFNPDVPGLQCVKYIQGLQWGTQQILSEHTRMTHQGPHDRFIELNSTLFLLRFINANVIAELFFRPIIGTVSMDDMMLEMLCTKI
hcDAF12 agonist: H. contortus DAF-12 nuclear receptor activators, primary screen, cell-based, luminescence, HEK293, lit1-tk-luc reporter | HEK293 hcDAF-12 lit1-tk-luc reporter; 0% DMSO, 100% Δ7-dafachronic acid | hit rate 1.4% among 370,000 | AID 652067, 2013 | activation, % at 6.8 µM;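 active means activation above the mean of all tested compounds plus 3 SD, cut at about 5.5% in these data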
DAX1 inh-2: DAX1 (NR0B1) inhibitors on StAR promoter, primary screen, cell-based, luminescence, SF-1 (NR5A1), full-length DAX-1; hit rate 1.1% among 370,000; HEK293T StAR-luciferase reporter, SF-1/DAX-1 repression relief; inhibition, % at 6.8 µM; AID 652010, 2013;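 active means inhibition above the mean over all tested compounds plus 3 SD, cut at about 3.6% in these data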;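 further: higher inhibition means more luminescence from relief of DAX-1 repression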
ssDAF-12 act: S. stercoralis DAF-12 nuclear receptor activators, primary screen, cell-based, luminescence, HEK293, GRIP1 co-expression, lit1-tk-luc; Nuclear hormone receptor DAF-12 (Strongyloides stercoralis); HEK293 ssDAF-12/GRIP1 lit1-tk-luc reporter; % of 3 µM dafachronic acid response; activation, % at 6.8 µM; hit rate 1% among 370,000; AID 652126, 2013;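 active means activation above the mean over all tested compounds plus 3 SD, cut at about 0.9% in these data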
AHR act: AHR activators, primary screen, cell-based, luminescence, luciferase reporter, human. Aryl hydrocarbon receptor (Homo sapiens), P35869. AHR-responsive luciferase reporter cells. activation, % at 5 µM. hit rate 2.5% among 320,000. AID 2796, 2010; in the data active means activation above about 47%
LXR ag: LXR agonists, Gal4 luciferase reporter, confirmation, counter-screen for hcDAF-12 agonist project, cell-based, luminescence, HEK293, H. contortus campaign; activation, % at 6.8 µM; 3,400 tested, under 10 active; HEK293 Gal4-LXR tk-luc reporter, 24 h; normalized: DMSO 0%, positive control 100%; shares compounds with hcDAF12 agonist;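 active means mean percent activation of the reporter above a cutoff set as the average over tested compounds plus their standard deviation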
hcDAF12 ag: H. contortus DAF-12 receptor agonists, confirmation, cell-based, luminescence, HEK293, lit1-tk-luc, triplicate; shares compounds with hcDAF12 agonist; HEK293 hcDAF-12 lit1-tk-luc reporter; % of Δ7-dafachronic acid response; activation, % at 6.8 µM; hit rate 61% among 3,400; AID 743032, 2013;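 active means mean activation across triplicate tests above the threshold derived from the earlier primary screen, cut at about 5.5% in these data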
Large screens that a line does not name were inactive (follow-up assays come after a bar, where shown).

COc1ccc(C(=O)CC(CC(=O)c2ccc(OC)cc2)C(=O)O)cc1	none
CCC(C)(c1nnnn1-c1c(C)cccc1C)N(N=O)c1ccccc1Cl (stereo not given)	none
C[C@H]1[C@@H](OC(=O)Nc2cccc(C(F)(F)F)c2)CC[C@@]23CCCN2C(=O)CCC[C@@H]13	none (no result: DAX1 inh-1, DAX1 inh-2, AHR act)
Cc1cccc(C)c1NC(=O)CNC(=O)c1ccccc1	none
O=c1cc[nH]c2c(Cl)cccc12	hcDAF12 agonist 7.2 | LXR ag inactive | hcDAF12 ag 5.7
COc1ccc(NCC(=O)N/N=C/C=C\c2ccccc2)cc1	hcDAF12 agonist 7.6 | LXR ag inactive | hcDAF12 ag inactive
CC(=O)NNc1ncnc2ccccc12	DAX1 inh-1 8.7, hcDAF12 agonist 10.0 | LXR ag inactive | hcDAF12 ag inactive
Cn1ccc(C(=O)N/N=C/c2c[nH]c3ccccc23)n1	hcDAF12 agonist 12, ssDAF-12 act 0.9 | LXR ag inactive | hcDAF12 ag inactive
Cc1cc2ncc(C(=O)Nc3ccccc3)c(C)n2n1	none
CC(C)CC(NC(N)=O)C(=O)NCCc1ccc(Cl)cc1 (stereo not given)	none
O=C(NS(=O)(=O)Nc1ccc(Cl)cc1)c1c[nH]c2ccccc12	none
CCOC(=O)C(N)CSC1CC(=O)N(CCc2ccccc2)C1=O (stereo not given)	none
Cc1nnc(-c2ccccc2)nc1N(C)C	none
O=C(C[n+]1cc(Br)cc2ccccc21)c1ccc(Cl)cc1	hcDAF12 agonist 8.2, AHR act 72.6 | LXR ag inactive | hcDAF12 ag inactive
CC(=O)Nc1cccc(C(=O)N/N=C/c2c[nH]c3ccccc23)c1	hcDAF12 agonist 8.5, ssDAF-12 act 0.9, AHR act 76 | LXR ag inactive | hcDAF12 ag inactive
CCC1(c2ccccc2)NC(=O)N(CC(=O)NNC(=O)c2ccc(F)cc2)C1=O (stereo not given)	none (no result: AHR act)
O=C(NNC(=S)NC(=O)c1ccccc1[N+](=O)[O-])c1ccccc1Cl	hcDAF12 agonist 7.2 | LXR ag inactive | hcDAF12 ag inactive
COc1ccccc1N1CCN(C(=O)c2cc3ccccc3[nH]2)CC1	none
Cc1ccc(-c2nnc(N)s2)cc1	none
CC(=O)n1cc(CO)c2ccccc21	hcDAF12 agonist 7.2 | LXR ag inactive | hcDAF12 ag inactive
COc1ccccc1NC(=O)C(C)OC(=O)CCCOc1ccccc1 (stereo not given)	none
Cc1ccc(NN=C2c3ccccc3-c3ccccc32)cc1	hcDAF12 agonist 10.7, AHR act 67.9 | LXR ag inactive | hcDAF12 ag 9.0
C#CCCC(=O)Nc1sc2c(c1-c1nc3ccccc3s1)CCN(C(C)C)C2	hcDAF12 agonist 9.7 (no result: DAX1 inh-1, DAX1 inh-2, AHR act) | LXR ag inactive | hcDAF12 ag inactive
O=C(Nc1ccc(F)c(Cl)c1)c1csc([C@H]2C[C@H](O)[C@@H](CO)O2)n1	none (no result: DAX1 inh-1, AHR act)
CC(=O)Nc1csc2ccccc12	none
Cc1ccc2nc(Br)c3c(c2c1)OC(CBr)C3 (stereo not given)	hcDAF12 agonist 7.4 | LXR ag inactive | hcDAF12 ag inactive
Nc1ccccc1Sc1c[nH]c2ccccc12	hcDAF12 agonist 6.8 | LXR ag inactive | hcDAF12 ag inactive
Cc1ccc(C2c3[nH]c4ccccc4c3C[C@H]3C(=O)N(c4ccccc4C(=O)N4CCC[C@@H]4C(=O)O)C(=O)N23)cc1 (stereo not given in full)	hcDAF12 agonist 10.4 | LXR ag inactive | hcDAF12 ag inactive
COc1ccc(S(=O)(=O)N2CCOCC2)cc1NC(=O)C1CCN(S(=O)(=O)c2ccc(Cl)cc2)CC1	none (no result: AHR act)
COc1ccc(-c2noc(-c3ccc(Br)o3)n2)cc1OC	none
Cc1ccc(Nc2nnc(SCC(=O)NCCN3C(=O)CSC3=O)s2)cc1C	hgDAF-12 ag 11, hcDAF12 agonist 12 | LXR ag inactive | hcDAF12 ag inactive
CCOC(=O)N1CCC(N(CCN(C)C)C(=S)Nc2ccc(Oc3ccccc3)cc2)CC1	none
CCn1nc2cc(C(=O)NCCc3cccs3)ccc2c1OC	DAX1 inh-1 4.6, hcDAF12 agonist 8.1 | LXR ag inactive | hcDAF12 ag 5.7
COc1ccc(NC(=O)CN(C)C(=O)c2cnc(Cl)c(Cl)c2)cc1	none
CCOC(=O)c1c(C)oc2c1c1c(c3ccccc32)OCN(CCCC(=O)O)C1	DAX1 inh-1 5.0, hcDAF12 agonist 8.9, ssDAF-12 act 1.2 | LXR ag inactive | hcDAF12 ag 12
O=[N+]([O-])c1ccccc1-c1ccc(C(=S)N2CCCC2)o1	hcDAF12 agonist 9.4, ssDAF-12 act 1.8 | LXR ag inactive | hcDAF12 ag 9.7
N/C(=N\OC(=O)CCCc1ccccc1)c1ccccn1	none
CC(=O)N1C(=O)/C(=C2\SC(=S)N(c3c(C)n(C)n(-c4ccccc4)c3=O)C2=O)c2ccccc21	hcDAF12 agonist 9.3, ssDAF-12 act 1.2 | LXR ag inactive | hcDAF12 ag inactive
COc1ccc(OC)c(N2C(=O)CC(Cc3ccc(C)cc3)C2=O)c1 (stereo not given)	none
Nc1nc(-c2ccccc2)ns1	hcDAF12 agonist 6.9 (no result: AHR act) | LXR ag inactive | hcDAF12 ag 6.1
C=CCOc1cccc(C2C(C(=O)c3ccco3)=C(O)C(=O)N2Cc2cccnc2)c1 (stereo not given)	none
CCOC(=O)[C@]12CCC=C1N(Cc1ccco1)C(=O)[C@H](CC(=O)N1CCCCC1)C2	none (no result: DAX1 inh-1, AHR act)
CC(=O)Nc1ccc(Nc2cc(C)nc3c(-c4ccccc4)cnn23)cc1	none
CCN(CC)CCN1C(=O)c2cccc3cc(N)cc(c23)C1=O	hcDAF12 agonist 7.6 | LXR ag inactive | hcDAF12 ag inactive
